Screening results as filed in PubChem.
SF1 inhibitor: blocks the human nuclear receptor SF-1. Q13285. CHO-K1 Gal4-SF-1 LBD luciferase reporter. inhibition, % at 10 µM. actives 0.55% (n = 65,000);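 active = inhibition above the mean inhibition of all tested compounds plus 3 SD, cut at about 48% in these data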;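 note: 0% = SF-1 transfected cells with DMSO and 100% = mock-transfected cells lacking SF-1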
Target sequence (Q13285 whole entry, looked up, the tested form may be a part): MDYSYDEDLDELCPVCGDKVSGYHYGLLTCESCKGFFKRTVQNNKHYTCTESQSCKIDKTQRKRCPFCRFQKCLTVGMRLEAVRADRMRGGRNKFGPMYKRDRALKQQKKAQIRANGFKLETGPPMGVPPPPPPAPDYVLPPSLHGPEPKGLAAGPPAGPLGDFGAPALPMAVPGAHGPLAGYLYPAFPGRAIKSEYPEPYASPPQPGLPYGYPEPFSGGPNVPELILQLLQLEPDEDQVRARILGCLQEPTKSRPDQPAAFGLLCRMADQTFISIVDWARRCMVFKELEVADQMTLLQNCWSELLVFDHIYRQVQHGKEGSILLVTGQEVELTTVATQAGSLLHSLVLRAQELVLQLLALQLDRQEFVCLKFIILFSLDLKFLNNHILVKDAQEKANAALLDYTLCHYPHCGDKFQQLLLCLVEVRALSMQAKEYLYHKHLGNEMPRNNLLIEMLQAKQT
Starred values were filed as active, the others as inactive. The sample as a whole holds a higher share of hits than the screen did.

SMILES | SF1 inhibitor
CCOC(=O)c1ncn2c1C(=O)OC2(C)C | -8
Cc1csc(NC(=O)c2cnc3ccccn3c2=O)n1 | -61
Cc1ccc(-n2ncc3c(N4CCCC(C)C4)ncnc32)c(C)c1 (stereo unspecified) | -59
CSc1nnc(-c2ccc(S(=O)(=O)N3CCOCC3)cc2)n1CC1CCCO1 (stereo unspecified) | -1
Brc1ccc(-c2cnc(-c3cccs3)o2)cc1 | -52
CC(C)CNC(=O)CN(C1CCCCC1)S(=O)(=O)c1ccccc1 | 15
CC(CC#CCN1CCOCC1)OCCC#N (stereo unspecified) | -17
COc1ccc(-n2ncc3c(N(C)C4CCCCC4)ncnc32)cc1 | 74*
CCSC1=C(C#N)C(c2ccccc2OC)CC(=O)N1 (stereo unspecified) | -6
CC12CCC(C(=O)N3CCN(C(=O)C45CCC(C)(C(=O)O4)C5(C)C)CC3)(OC1=O)C2(C)C | -7
O=C(COc1ccccc1Cl)N1CCN(c2ncccn2)CC1 | -5
Cc1ccc(-c2nc(NC(=O)CSc3nnnn3-c3ccccc3)ns2)cc1 | 27
CCOc1ccc(-n2cc(C(=O)N3CCN(C)CC3)c3cc(OC)c(OC)cc3c2=O)cc1 | -3
Clc1ccc2nc(N3CCCCC3)sc2c1 | -65
O=S1(=O)C=C(Sc2nc3ccccc3s2)c2ccccc21 | 93*
CCOC(=O)c1nnn(-c2nn3nnnc3c3ccccc23)c1C | 0
Cc1ccc(S(=O)(=O)Nc2cccc3ncccc23)s1 | 91*
Cn1c(SCC(=O)Nc2ccc3c(c2)OCCO3)nnc1-c1ccco1 | -16
CCOc1ccc(S(=O)(=O)Nc2ccccc2C(=O)NCC2CCCO2)cc1 (stereo unspecified) | 10
O=S(=O)(NCc1cn2ccsc2n1)c1ccc(Oc2ccccc2)cc1 | 52*
O=C(c1ccccc1)c1ccccc1C(=O)N1CCOCC1 | 22
CCn1nnnc1-c1ccc(OC)c(S(=O)(=O)N2CCCCC2)c1 | -21
COc1ccc(-c2cc(C(F)(F)F)nc(N3CCN(c4ccccc4)CC3)n2)cc1OC | -12
COc1cccc(NC(=O)CSc2ccc3nnc(-c4ccncc4)n3n2)c1 | 13
O=C(CN1CCOc2ccccc21)NC1CC1 | -20
SMILES | SF1 inhibitor
O=C(OCc1nc2ccccc2s1)C1CCN(C2=NS(=O)(=O)c3ccccc32)CC1 | -53
Cc1ccc2cc(CN(C(=O)c3ccncc3)C(C)C)c(=O)[nH]c2c1 | -8
CCC1CCCCN1CCCNC(=O)CNC(=O)Cn1ccc2ccccc2c1=O (stereo unspecified) | 5
Cc1onc(-c2ccccc2)c1C(=O)Nc1cccc(C#N)c1 | -2
Cn1c(-n2c(-c3ccco3)nc3ccccc3c2=O)nc2ccccc21 | 15
Cc1cccc(-n2ncc3c(NCc4ccccc4)ncnc32)c1 | -82
Cc1ccc(Nc2cc(C)nn2-c2nc(C)cc(=O)[nH]2)cc1 | 96*
CNS(=O)(=O)c1cccc(C(=O)OCC(=O)Nc2ccccc2OC(F)F)c1 | 3
c1cc(CNc2ccc3c(c2)OCO3)ccn1 | -7
c1ccc(-n2ncc3c(N4CCCCC4)ncnc32)cc1 | 69*
COc1ccc(-n2c(=S)[nH]c3cc(C(=O)NCCCN4CCCC4=O)ccc3c2=O)cc1 | -8
c1ccc2sc(NC3=NCN(Cc4ccc5c(c4)OCO5)CN3)nc2c1 | 7
COCCN(CCOC)S(=O)(=O)c1ccc(C(=O)Nc2nc(-c3ccncc3)cs2)cc1 | 5
N#CC(C#N)=c1ccc2c(c1)NC1(CCCCC1)N=2 | 65*
Fc1cc(F)c2nc(N3CCCCC3)sc2c1 | -65
COC(=O)c1ccc(S(=O)(=O)NCCSc2nnc3c4ccccc4n(C)c3n2)cc1 | -2
COc1ccc(C(=O)Nn2c(SCC(=O)NCC3CCCO3)nc3ccccc3c2=O)cc1 (stereo unspecified) | 67*
Cc1cccc(-n2ncc3c(N(C)C4CCCCC4)ncnc32)c1 | 77*
COc1cc(C2C(C#N)=C(N)Oc3cc(C)n(CC4CCCO4)c(=O)c32)cc2c1OCO2 (stereo unspecified) | -5
O=C(NC(NCc1ccccn1)(C(F)(F)F)C(F)(F)F)c1ccco1 | -1
c1ccc2c(c1)CCN(CCCNc1nc3ccccc3n3cnnc13)C2 | -16
O=C(NC1CCCc2ccccc21)C1CCN(c2nnc(-n3cccc3)s2)CC1 (stereo unspecified) | -24
CC(NC(=O)C1CCN(c2nnc(-n3cccc3)s2)CC1)C12CC3CC(CC(C3)C1)C2 (stereo unspecified) | -8
O=C(NCc1ccc(F)cc1)c1noc2c1CCCC2 | 3
COc1ccc(N2C(=O)C3CCCN3C2c2ccc(C)cc2)cc1Cl (stereo unspecified) | -4
SMILES | SF1 inhibitor
CCOC(=O)c1[nH]nc(N)c1NC(=O)c1ccc(Cl)cc1Cl | -27
Cn1c(NC(=O)c2ccccc2F)cc(=O)n(C)c1=O | -17
O=C(NCCN1CCN(c2ccccc2F)CC1)C1CC(=O)N(C2CCCC2)C1 (stereo unspecified) | 5
CCOC(=O)C1CCCN(C(=O)C2CCN(S(=O)(=O)c3cnc[nH]3)CC2)C1 (stereo unspecified) | -23
CC(=O)c1cnc2cc(-c3ccccc3)nn2c1C | -50
COc1cc(-c2nnc3sc(-c4cccs4)nn23)cc(OC)c1OC | 16
O=C(Cn1cnc2sc(-c3ccccc3)cc2c1=O)NCc1ccco1 | -38
CCCn1c(NC(=O)C2CCN(S(=O)(=O)c3cccs3)CC2)nc2ccccc21 | 20
Cc1nnc(N2CCOCC2)c2ccccc12 | -2
Cc1ccc(S(=O)(=O)N2CCN(C(=O)N3CCOCC3)C2C)cc1 (stereo unspecified) | 12
O=C(CSc1nnnn1-c1ccccc1)NC(=O)Nc1ccc2c(c1)OCCO2 | -72
CCOC(=O)c1c(C)nc(-c2ccccc2)nc1N | -58
COC(=O)Sc1nnc(-c2ccc(Br)cc2)o1 | 4
O=C(C1CCCN(S(=O)(=O)c2cnc[nH]2)C1)N1CCN(c2ccc(Cl)cc2)CC1 (stereo unspecified) | -2
Cc1nc(CSc2nnc(C)s2)cs1 | 5
CC1C(O)=C(c2nc3ccccc3[nH]2)C(=N)N1c1ccccc1 (stereo unspecified) | -54
CCOC(=O)c1cc(-c2ccco2)nc2c1c(C)nn2-c1ccccc1 | 10
Cn1c(=O)c2c(nc(N3CCOCC3)n2CCCNC2=NCCC2)n(C)c1=O | 2
Cc1nn(S(=O)(=O)N2CCCCC2)c(C)c1Br | -9
CS(=O)(=O)N1CCN(c2ccccc2NC(=O)Cc2ccccc2)CC1 | 1
O=C(NCCc1ccccc1)c1noc2c1CCCCC2 | -60
COc1ccc(C2=NOC(C(=O)NCCCN3CCOCC3)C2)cc1 (stereo unspecified) | -12
CN(Cc1ccccc1)C(=O)CCCn1c(=O)[nH]c2cc(Cl)ccc2c1=O | -7
O=C1c2ccccc2C(=O)C1c1ccc2ccccc2n1 | 72*
CCN(CC)c1ccc(-c2nn3c(-c4ccccc4OC)nnc3s2)cc1 | 67*
Cc1ccc2occ(C(c3nnnn3Cc3ccccc3)N3CCOCC3)c(=O)c2c1 (stereo unspecified) | -5
CCOc1ccc(NS(=O)(=O)c2ccc(SC)cc2)cc1 | 0
Oc1ccc(N2CCN(c3ncnc4sc5c(c34)CCC5)CC2)cc1 | 50*
CCn1c2ccccc2c2cc(NC(=O)CSc3nnnn3-c3ccccc3)ccc21 | 70*
c1ccc(-n2c(Cc3cn4ccsc4n3)nnc2N2CCOCC2)cc1 | -6
